Compound activity deposited in PubChem by The Scripps Research Institute Molecular Screening Center.
MITF primary: human MITF inhibition, primary screen. 650,000 tested, 0.91% active. O75030. AID 1259374. AlphaScreen MITF homodimerization, bead proximity signal. inhibition, % at 2.6 µM; in the data active means inhibition above about 50%
Target sequence (O75030 whole entry, looked up): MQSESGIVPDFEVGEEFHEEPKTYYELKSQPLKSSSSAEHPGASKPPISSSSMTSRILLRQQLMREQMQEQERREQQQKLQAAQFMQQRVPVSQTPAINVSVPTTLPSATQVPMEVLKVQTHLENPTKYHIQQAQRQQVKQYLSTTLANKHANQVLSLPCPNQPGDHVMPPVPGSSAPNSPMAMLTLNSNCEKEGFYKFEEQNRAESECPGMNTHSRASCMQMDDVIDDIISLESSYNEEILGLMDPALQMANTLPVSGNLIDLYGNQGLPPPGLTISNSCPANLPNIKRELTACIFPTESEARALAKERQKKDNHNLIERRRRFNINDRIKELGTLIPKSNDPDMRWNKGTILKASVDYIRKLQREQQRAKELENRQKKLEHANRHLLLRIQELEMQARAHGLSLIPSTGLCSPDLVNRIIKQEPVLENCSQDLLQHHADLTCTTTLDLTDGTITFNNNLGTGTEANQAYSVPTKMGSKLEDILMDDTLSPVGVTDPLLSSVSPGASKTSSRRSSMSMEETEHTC
FBW7 act: human FBW7 E3 ligase activation, primary screen; AlphaScreen FBW7–phospho-cyclin E peptide binding, activator screen; normalized activity (activation), % at 26.1 µM; 650,000 tested, 0.13% active; AID 1259310; in the data active means normalized activity above about 1.9%;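 further: purified mutant Fbw7 with reduced substrate affinity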
TEAD-YAP inh: TEAD-YAP interaction inhibition; HEK-TIYL cells, TEAD-Gal4/YAP UAS-luciferase luminescence; inhibition, % at 9.12 µM; 640,000 tested, 1.4% active; AID 1259422; in the data active means inhibition above about 32%
GPR151 activ: human GPR151 activation; Q8TDV0; PathHunter beta-arrestin GPR151 cells, luminescence; 650,000 tested, 1% active; AID 1508602; activation, % at 11.2 µM; in the data active means activation above about 4.9%
Each line names hits and unclear results; the compound was inactive in the other large screens. Compounds with a hit are over-represented: about 3.5% of the library has one in this group of screens.

Cc1ccc(Cn2c(-c3nonc3N)nc3ccccc32)cc1	none
COCCN=C1NN=C(c2ccc(C)cc2)CS1	none
CC1(C)CC(=O)N(CC(=O)O)c2ccccc2S1(=O)=O	none
Cc1cc(C)n(C(=O)c2ccccc2C(=O)O)n1	none
COc1cccc(/C=c2/sc3nc4ccccc4n3c2=O)c1	TEAD-YAP inh 50
COc1ccc(N(C)C2=NS(=O)(=O)c3ccccc32)cc1	TEAD-YAP inh 45
OCCC1CCCCN1c1ccnc2c(-c3ccccc3)cnn12 (stereo not drawn)	TEAD-YAP inh 88.5
c1cncc(C(c2nnnn2C2CCCCC2)N2CCN3CCCC3C2)c1 (stereo not drawn)	none
c1ccc(Nc2nc(Nc3ccc(-n4ccnc4)cc3)nc3c2ncn3-c2ccccc2)cc1	none
Cc1cc(C)n2c(SCC(=O)N3CCCC(C)C3)nnc2n1 (stereo not drawn)	none
COc1ccccc1NC(=O)Cn1cnc2sc(C(=O)Nc3ccc(C)c(F)c3)c(C)c2c1=O	FBW7 act 1.9
OCC1CCCN1c1nc(Nc2ccccc2)c2ncn(-c3ccsc3)c2n1 (stereo not drawn)	TEAD-YAP inh 36.0
Fc1ccc(-c2cn3nc4c(nc3n2)CCCC4)cc1	TEAD-YAP inh 40.0
C=CCOc1ccc(/C=C2\SC(=S)N(CCCC(=O)O)C2=O)cc1	TEAD-YAP inh 80.2
Cc1ccccc1NC(=O)Nc1ccccc1C	none
COc1cccc(-c2nnc(SCC(=O)Nc3ccccc3OC)n2-n2cccc2)c1	TEAD-YAP inh 50.0
CCOc1ccc2nc(Nc3nc(C)cc(-c4ccccc4)n3)nc(C)c2c1	none
CNC1=C(N(Cc2ccc(Cl)c(Cl)c2)C(C)=O)C(=O)c2ccccc2C1=O	TEAD-YAP inh 83
COc1ccc(C(=O)NC(=S)Nc2ccc([N+](=O)[O-])cc2OC)cc1	none
Cc1nc2c(-c3ccccc3)c(C)nn2c(C)c1CCC(=O)NCc1ccc2c(c1)OCO2	none
CCn1c(SCC(=O)NC(C)c2ccccc2)nnc1C(C)NC(=O)c1ccccc1 (stereo not drawn)	none
N#Cc1ccccc1S(=O)(=O)NCC(=O)Nc1ccc2c(c1)OCO2	TEAD-YAP inh 43.7
O=C1NC(=O)N(c2ccccc2)C(=O)/C1=C\c1ccc(-c2ccc([N+](=O)[O-])cc2)o1	none
NS(=O)(=O)c1ccc(N=C2NC(=O)C(CC(=O)c3ccc(F)cc3)S2)cc1 (stereo not drawn)	none
COc1ccc(/C=C2\C=C(c3ccccc3)N(c3cccc4ccccc34)C2=O)cc1	TEAD-YAP inh 56.9
O=C1NC(=S)S/C1=C\c1ccc(O)c(O)c1	MITF primary 55
NC(=O)N/N=C/c1c2ccccc2cc2ccccc12	FBW7 act 2.0
Cc1ccc(S(=O)(=O)Nc2ccccc2C(=O)Nc2nc(-c3ccc(Cl)cc3)cs2)cc1	TEAD-YAP inh 52.9
Oc1ccc(-c2cnn3c(N4CCC(O)CC4)ccnc23)cc1	TEAD-YAP inh 52
Cc1nc2sccn2c1C(=O)N1CCCC1	none
CC(=O)Nc1ccc(NC(=O)Cn2cnc3c(cnn3C(C)(C)C)c2=O)cc1	FBW7 act 4.0
Cc1ccc(-c2csc3ncn(N)c(=O)c23)o1	none
O=C(O)CNc1cc(N2CCCCC2)c2noc3c2c1C(=O)c1ccccc1-3	TEAD-YAP inh 59
COc1ccc(N(C)C(=O)Cn2ncc3c2-c2ccccc2OC3)cc1	none
O=CC12c3ccccc3C(c3ccccc31)C1C(=O)N(c3ccc(Cl)cc3)C(=O)C12 (stereo not drawn)	TEAD-YAP inh 44
COc1ccc(-c2ncc(C(=O)NCc3nc4ccccc4[nH]3)s2)cn1	none
COc1cc(OC)c(Nc2nc(-c3cccc(C)c3)nc3ccccc23)cc1Cl	none
COc1cc(NC(=O)CCS(=O)(=O)c2ccc(C)cc2)cc(OC)c1	none
CC(=O)N(Cc1ccccc1)C1=C(N2CCCCC2)C(=O)c2ccccc2C1=O	none
O=C(O)CCCN1C(=O)/C(=C\c2ccc(O)cc2)SC1=S	TEAD-YAP inh 66
COc1cc(C2C(C#N)=C(N)N(c3ccc(C)cc3)C3=C2C(=O)CC(C)(C)C3)cc(OC)c1OC (stereo not drawn)	TEAD-YAP inh 54
OC1CCC(Nc2nc(NCc3ccccc3)c3ncn(-c4ccsc4)c3n2)CC1 (stereo not drawn)	none
Cc1cc(NC(c2cccc(Br)c2)c2ccc3cccnc3c2O)no1 (stereo not drawn)	TEAD-YAP inh 84
CCCc1cc(-c2oncc2-c2ccc3c(c2)OCCO3)c(O)cc1OC	TEAD-YAP inh 51
C=CCNCCC1CCC(=O)N1Cc1ccc(C)o1 (stereo not drawn)	none
O=S(=O)(c1ccc(Nc2nccc(-c3cncc(N4CCOCC4)c3)n2)cc1)N1CCOCC1	none
c1ccc2cc(CN3CCN(Cc4c[nH]c5ccccc45)CC3)ccc2c1	none
CCc1nn(CC(=O)C(C)(C)C)c(=O)c2cc3ccsc3n12	FBW7 act 17
C=CCC1(CC=C)CCCN1C(=O)CC1C(=O)NCCN1CC1CCCCC1 (stereo not drawn)	none
